Records with an inconclusive call do not appear. Calls of active or inactive are those of the source. Calls follow the shape of the full dose curve.
Assays:
[1] = Primary qHTS for inhibitors of SARS-S pseudo-typed particle cell entry (AID 1479145); also: nearly all actives have a fitted effect of over 45% in size; also: potency is read from the fitted curve at half-maximal effect
[2] = Primary qHTS for Huh7 cytotoxicity: counterscreen for inhibitors of MERS-S pseudotyped particle cell entry (AID 1479147); also: potency is read from the fitted curve at half-maximal effect
[3] = Primary qHTS for inhibitors of MERS-S pseudo-typed particle cell entry (AID 1479149); also: nearly all actives have a fitted effect of over 60% in size; also: potency is read from the fitted curve at half-maximal effect
[4] = Primary qHTS for Vero E6 cytotoxicity: counterscreen for inhibitors of SARS-S pseudo-typed particle cell entry (AID 1479150)

Measured: Potency

Cc1ncc([N+](=O)[O-])n1CCO
inactive: all assays above

CC12CC3CC(C)(C1)CC(N)(C3)C2
inactive: all assays above

CC1(C)NC(=O)N(c2ccc([N+](=O)[O-])c(C(F)(F)F)c2)C1=O
active: [1] 35.5 µM
inactive: [2]

NC(=Nc1ccccc1)Nc1ccccc1
inactive: all assays above

CC#C[C@]1(O)CC[C@H]2[C@@H]3CCC4=CC(=O)CCC4=C3[C@@H](c3ccc(N(C)C)cc3)C[C@@]21C
inactive: all assays above

O=C1C(=O)c2ccccc2C(O)=C1C1CCC(c2ccc(Cl)cc2)CC1 (stereo not drawn)
active: [1] 0.891 µM | [3] 22.4 µM
inactive: [2]

CCN1CCN(C(=O)N[C@@H](C(=O)N[C@@H]2C(=O)N3C(C(=O)O)=C(CSc4nnnn4C)CS[C@H]23)c2ccc(O)cc2)C(=O)C1=O
inactive: all assays above

CC(C)(C)NC(=O)[C@H]1CC[C@H]2[C@@H]3CC[C@H]4NC(=O)C=C[C@]4(C)[C@H]3CC[C@]12C
inactive: all assays above

CN(C)CCOC(c1ccc(Cl)cc1)c1ccccn1 (stereo not drawn)
inactive: [1] | [2] | [3]

CC[C@@H](CO)NCCN[C@@H](CC)CO
inactive: all assays above

CC1(C)O[C@@H]2[C@@H](CO[C@@]3(COS(N)(=O)=O)OC(C)(C)O[C@@H]23)O1
inactive: all assays above

CCOC(=O)[C@H](CCc1ccccc1)N[C@@H](C)C(=O)N1Cc2ccccc2C[C@H]1C(=O)O
inactive: all assays above

O[C@@H]1CO[C@H]2[C@@H]1OC[C@@H]2O
inactive: all assays above

CCCN[C@H]1CCc2nc(N)sc2C1
inactive: all assays above

COc1cc2c(c(OC)c1OC)-c1ccc(OC)c(=O)cc1[C@@H](NC(C)=O)CC2
inactive: [1] | [2] | [3]

CC(C)Nc1cccnc1N1CCN(C(=O)c2cc3cc(NS(C)(=O)=O)ccc3[nH]2)CC1
inactive: [1] | [2] | [3]

Oc1cn2c(n1)Nc1ccc(Cl)c(Cl)c1C2
inactive: all assays above

CNS(=O)(=O)Cc1ccc2[nH]cc(CCN(C)C)c2c1
inactive: all assays above

CC[C@@H]([C@H](C)O)n1ncn(-c2ccc(N3CCN(c4ccc(OC[C@@H]5CO[C@@](Cn6cncn6)(c6ccc(F)cc6F)C5)cc4)CC3)cc2)c1=O
active: [1] 14.1 µM | [3] 12.6 µM
inactive: [2] | [4]

Cc1ccccc1N1C(=O)c2cc(S(N)(=O)=O)c(Cl)cc2NC1C (stereo not drawn)
inactive: all assays above

CCCSc1ccc2nc(NC(=O)OC)[nH]c2c1
inactive: [1] | [2] | [3]

Cc1nc(-c2ccc(OCC(C)C)c(C#N)c2)sc1C(=O)O
inactive: [1] | [2] | [3]

COc1ccc(Cl)cc1C(=O)NCCc1ccc(S(=O)(=O)NC(=O)NC2CCCCC2)cc1
inactive: all assays above

CC[C@]1(O)C[C@H]2CN(CCc3c([nH]c4ccccc34)[C@@](C(=O)OC)(c3cc4c(cc3OC)N(C=O)[C@H]3[C@@](O)(C(=O)OC)[C@H](OC(C)=O)[C@]5(CC)C=CCN6CC[C@]43[C@@H]65)C2)C1
inactive: [1] | [2]

O=C1c2c(O)ccc(O)c2C(=O)c2c(NCCNCCO)ccc(NCCNCCO)c21
inactive: [1]
active: [2] 25.1 µM

CC(C)Oc1ccc2c(=O)c(-c3ccccc3)coc2c1
inactive: [1]

CC1=C(C(=O)O)N2C(=O)[C@@H](NC(=O)[C@H](N)c3ccc(O)cc3)[C@H]2SC1
inactive: all assays above

CC(=O)[C@]1(O)Cc2c(O)c3c(c(O)c2[C@@H](O[C@H]2C[C@H](N)[C@H](O)[C@H](C)O2)C1)C(=O)c1ccccc1C3=O
active: [1] 8.91 µM | [2] 7.08 µM

Cc1nc(Nc2ncc(C(=O)Nc3c(C)cccc3Cl)s2)cc(N2CCN(CCO)CC2)n1
inactive: [1] | [2]

NC[C@H](O)c1ccc(O)c(O)c1
inactive: all assays above

COc1cc2ncnc(Nc3ccc(F)c(Cl)c3)c2cc1OCCCN1CCOCC1
active: [1] 12.6 µM

Cc1cccc(C)c1OCC(C)N (stereo not drawn)
inactive: all assays above

N=c1nc(N2CCCCC2)cc(N)n1O
inactive: all assays above

CC(C)OC(=O)C(C)(C)Oc1ccc(C(=O)c2ccc(Cl)cc2)cc1
inactive: [1]

CN1C[C@H]2c3ccccc3Oc3ccc(Cl)cc3[C@@H]2C1
inactive: [1]

CCCc1cc(=O)[nH]c(=S)[nH]1
inactive: all assays above

C=C(CC)C(=O)c1ccc(OCC(=O)O)c(Cl)c1Cl
inactive: all assays above

O=C(O)COCCN1CCN(C(c2ccccc2)c2ccc(Cl)cc2)CC1 (stereo not drawn)
inactive: all assays above

CCCN(CCC)CCc1cccc2c1CC(=O)N2
inactive: all assays above

Cc1cn[nH]c1
inactive: all assays above

CCCCNC(=O)NS(=O)(=O)c1ccc(C)cc1
inactive: all assays above

Nc1nc2c(ncn2COC(CO)CO)c(=O)[nH]1
inactive: all assays above

O=P(O)(O)C(O)(Cc1cccnc1)P(=O)(O)O
inactive: all assays above

CC[N+](C)(C)c1cccc(O)c1
inactive: all assays above

COCCCOc1cc(C[C@@H](C[C@H](N)[C@@H](O)C[C@H](C(=O)NCC(C)(C)C(N)=O)C(C)C)C(C)C)ccc1OC
inactive: all assays above

CCCCN1C[C@H](O)[C@@H](O)[C@H](O)[C@H]1CO
inactive: all assays above

CCCNC(=O)NS(=O)(=O)c1ccc(Cl)cc1
inactive: all assays above

CC(=O)Nc1nnc(S(N)(=O)=O)s1
inactive: all assays above

OC(Cn1cncn1)(Cn1cncn1)c1ccc(F)cc1F
inactive: all assays above

CC(C)[N+](C)(CCOC(=O)C1c2ccccc2Oc2ccccc21)C(C)C
inactive: all assays above

Clc1ccc(C(c2ccccc2Cl)C(Cl)Cl)cc1 (stereo not drawn)
inactive: all assays above

CC/C=C(\C(=O)N[C@@H]1C(=O)N2C(C(=O)OCOC(=O)C(C)(C)C)=C(COC(N)=O)CS[C@H]12)c1csc(N)n1
inactive: all assays above

COC(c1ccccc1)(c1ccccc1)[C@H](Oc1nc(C)cc(C)n1)C(=O)O
inactive: all assays above

CNCCc1ccccn1
inactive: all assays above

CC(C)c1nc(CN(C)C(=O)N[C@H](C(=O)N[C@@H](Cc2ccccc2)C[C@H](O)[C@H](Cc2ccccc2)NC(=O)OCc2cncs2)C(C)C)cs1
inactive: all assays above

Cc1cnc(C(=O)NCCc2ccc(S(=O)(=O)NC(=O)NC3CCCCC3)cc2)cn1
inactive: all assays above

CCCCOCCOCCOCc1cc2c(cc1CCC)OCO2
inactive: all assays above

Cc1[nH]c(=O)c(C#N)cc1-c1ccncc1
inactive: all assays above

NC(=O)NO
inactive: all assays above

c1cnc2cc3c(cc2n1)C1CNCC3C1
inactive: all assays above

CN1C(CCl)Nc2cc(Cl)c(S(N)(=O)=O)cc2S1(=O)=O (stereo not drawn)
inactive: all assays above

CC(COc1ccccc1)N(CCCl)Cc1ccccc1 (stereo not drawn)
inactive: all assays above

O=C1Cc2cc(CCN3CCN(c4nsc5ccccc45)CC3)c(Cl)cc2N1
inactive: all assays above

NC(=O)C(c1ccccc1)(c1ccccc1)[C@@H]1CCN(CCc2ccc3c(c2)CCO3)C1
inactive: all assays above

O=C(C1CCCCC1)N1CC(=O)N2CCc3ccccc3C2C1 (stereo not drawn)
inactive: all assays above

O=C(NCCN1CCOCC1)c1ccc(Cl)cc1
inactive: all assays above

CC(C)(O)c1ccccc1CC[C@@H](SCC1(CC(=O)O)CC1)c1cccc(/C=C/c2ccc3ccc(Cl)cc3n2)c1
inactive: all assays above

C1N2CN3CN1CN(C2)C3
inactive: all assays above

CCOC(=O)Nc1ccc2c(c1)N(C(=O)CCN1CCOCC1)c1ccccc1S2
inactive: all assays above

CC[C@@]1(c2ccccc2)NC(=O)N(C)C1=O
inactive: all assays above

NCCCC(O)(P(=O)(O)O)P(=O)(O)O
inactive: all assays above

COC(=O)C(c1ccccc1Cl)N1CCc2sccc2C1 (stereo not drawn)
inactive: all assays above

Nc1cc(-c2ccncc2)c[nH]c1=O
inactive: all assays above

C[C@@H]1C[C@H]2[C@@H]3CCC4=CC(=O)C=C[C@]4(C)[C@@]3(F)[C@@H](O)C[C@]2(C)[C@@]1(O)C(=O)CO
inactive: all assays above

— PubChem BioAssay (NCATS)
